# Measurements as given in ChEMBL document CHEMBL4513154, “CO-ADD screening of Jain University (India) compounds”.
# Potency and affinity values are given separately.
# Legend:
# Staphylococcus aureus = conditions: Concentration 32 ug.mL-1; ASSAY_TEST Inhibition of Bacterial Growth; detection method Absorption (OD600); MEDIA CAMHB; plate type 384well; NBS; CORNING #3640; time 18 hr
# Escherichia coli = conditions: Concentration 32 ug.mL-1; ASSAY_TEST Inhibition of Bacterial Growth; detection method Absorption (OD600); MEDIA CAMHB; plate type 384well; NBS; CORNING #3640; time 18 hr
Compound,Inhibition (Staphylococcus aureus) [%],Inhibition (Escherichia coli) [%]
CCc1ccc(Nc2nc(N)c(-c3nc4ccccc4c(=O)n3-c3ccc(Cl)cc3)s2)cc1,11.42,0.09
N#Cc1ccccc1-c1ccc(Cn2c(-c3cscn3)nc3c(Cl)cccc32)cc1,2.86,1.52
N#Cc1ccc(Cn2c(-c3cscn3)nc3c(Cl)cccc32)cc1,-3.58,-8.14
O=[N+]([O-])c1ccc(Cn2c(-c3cscn3)nc3ccccc32)cc1,0.92,-6.04
Cn1c(-c2cscn2)nc2c(Cl)cccc21,-0.57,-9.25
CCc1ccc(Nc2nc(N)c(-c3nc4ccccc4c(=O)n3-c3ccccc3)s2)cc1,14.54,-0.69
N=C(Nc1ccccc1)c1cscn1,-2.93,3.08
Nc1nc(Nc2ccccc2)sc1-c1nc2ccccc2c(=O)n1-c1ccccc1,10.63,1.98
N#Cc1ccccc1-c1ccc(Cn2c(-c3cscn3)nc3ccccc32)cc1,0.09,-0.92
CCc1ccc(Nc2nc(N)c(-c3nc4ccccc4c(=O)n3-c3ccc(CC)cc3)s2)cc1,1.66,-1.71
CC(C)c1ccc(Cn2c(-c3cscn3)nc3c(Cl)cccc32)cc1,1.32,-0.45
N=C(Nc1ccccc1Cl)c1cscn1,4.17,18.4
Clc1cccc2c1nc(-c1cscn1)n2Cc1ccccc1,-5.58,-9.3
Fc1cc(Cn2c(-c3cscn3)nc3c(Cl)cccc32)cc(C(F)(F)F)c1,6.77,3.26
